# From ChEMBL document CHEMBL3988442, “University of Dundee, Small-Polar-MMV Screening Library” (2021)
# For some of these results: Entries with a potency or affinity are not part of this list.
# How the values were obtained:
# Set-up in all cases: scale not given: direction of the effect not stated beside the values
# [1] = target: Protein translocase subunit SecA (Escherichia coli (strain K12)) (UniProt P10408); experiment: Assay to Identify E. coli SecA ATPase Inhibitors; format: functional; settings: 30 µM
# Chain of Protein translocase subunit SecA (Escherichia coli (strain K12)) (P10408 whole entry): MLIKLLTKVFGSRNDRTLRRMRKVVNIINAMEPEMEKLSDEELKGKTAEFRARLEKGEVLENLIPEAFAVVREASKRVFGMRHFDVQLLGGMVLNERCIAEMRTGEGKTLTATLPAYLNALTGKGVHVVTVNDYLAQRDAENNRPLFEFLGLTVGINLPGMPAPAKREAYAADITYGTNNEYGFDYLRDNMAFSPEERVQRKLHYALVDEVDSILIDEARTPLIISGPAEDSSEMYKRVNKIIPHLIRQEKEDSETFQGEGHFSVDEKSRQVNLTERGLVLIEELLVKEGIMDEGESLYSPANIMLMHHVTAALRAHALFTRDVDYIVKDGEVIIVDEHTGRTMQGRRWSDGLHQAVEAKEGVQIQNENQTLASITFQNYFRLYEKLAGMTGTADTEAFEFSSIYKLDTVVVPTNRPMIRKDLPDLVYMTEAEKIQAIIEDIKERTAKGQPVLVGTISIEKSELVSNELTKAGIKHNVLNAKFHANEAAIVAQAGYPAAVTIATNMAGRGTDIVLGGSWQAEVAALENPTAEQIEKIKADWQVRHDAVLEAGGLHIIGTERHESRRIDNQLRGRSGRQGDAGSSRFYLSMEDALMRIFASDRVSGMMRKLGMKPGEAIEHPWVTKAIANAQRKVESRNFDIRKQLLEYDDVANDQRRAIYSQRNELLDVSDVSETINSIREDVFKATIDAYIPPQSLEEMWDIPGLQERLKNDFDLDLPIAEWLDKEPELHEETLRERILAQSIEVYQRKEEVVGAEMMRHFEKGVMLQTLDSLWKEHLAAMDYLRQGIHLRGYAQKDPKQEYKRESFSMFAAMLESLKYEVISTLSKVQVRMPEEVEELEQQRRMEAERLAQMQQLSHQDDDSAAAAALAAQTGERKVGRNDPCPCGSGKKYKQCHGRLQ
# [2] = target: T1, Ubiquitin-activating enzyme e1, putative (Leishmania donovani (strain BPK282A1)) (UniProt E9BSI1); experiment: Leishmania donovani Ubiquitin Activating Enzyme (LdE1); format: functional; settings: 30 µM
# T1 sequence (whole entry): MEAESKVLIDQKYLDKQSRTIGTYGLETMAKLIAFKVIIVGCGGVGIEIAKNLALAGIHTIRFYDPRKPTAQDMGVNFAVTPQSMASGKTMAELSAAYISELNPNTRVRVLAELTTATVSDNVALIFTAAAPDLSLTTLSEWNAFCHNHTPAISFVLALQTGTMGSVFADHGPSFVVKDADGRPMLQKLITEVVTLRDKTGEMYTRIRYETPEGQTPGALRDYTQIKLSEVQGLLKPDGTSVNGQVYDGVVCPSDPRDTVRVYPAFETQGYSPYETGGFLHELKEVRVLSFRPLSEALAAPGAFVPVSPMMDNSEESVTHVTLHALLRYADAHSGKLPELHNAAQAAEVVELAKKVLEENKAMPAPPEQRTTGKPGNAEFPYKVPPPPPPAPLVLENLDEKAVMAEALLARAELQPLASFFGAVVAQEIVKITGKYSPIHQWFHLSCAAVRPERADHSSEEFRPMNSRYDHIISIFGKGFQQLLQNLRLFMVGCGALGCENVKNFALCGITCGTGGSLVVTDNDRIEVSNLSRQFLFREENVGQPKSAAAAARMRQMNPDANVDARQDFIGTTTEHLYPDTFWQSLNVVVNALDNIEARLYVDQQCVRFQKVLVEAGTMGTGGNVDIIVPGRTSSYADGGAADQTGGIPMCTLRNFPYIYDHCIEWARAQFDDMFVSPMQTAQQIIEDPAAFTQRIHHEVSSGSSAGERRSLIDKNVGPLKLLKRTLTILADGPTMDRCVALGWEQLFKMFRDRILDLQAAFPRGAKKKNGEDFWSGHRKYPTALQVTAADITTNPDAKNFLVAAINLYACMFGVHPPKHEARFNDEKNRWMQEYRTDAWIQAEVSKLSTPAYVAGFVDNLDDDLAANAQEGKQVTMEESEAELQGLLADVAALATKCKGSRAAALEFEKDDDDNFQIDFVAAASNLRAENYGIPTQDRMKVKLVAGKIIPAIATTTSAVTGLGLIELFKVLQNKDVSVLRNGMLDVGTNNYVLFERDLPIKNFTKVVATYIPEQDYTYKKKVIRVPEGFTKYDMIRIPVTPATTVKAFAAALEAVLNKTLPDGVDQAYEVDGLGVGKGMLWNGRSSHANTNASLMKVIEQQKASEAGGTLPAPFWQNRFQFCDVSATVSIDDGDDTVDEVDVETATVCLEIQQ
# [3] = target: AMP-activated protein kinase, AMPK (Homo sapiens) (UniProt P54646+O43741+P54619+Q9UGJ0+Q9Y478+Q13131+Q9UGI9); experiment: AMP-dependent Kinase enzyme assay. An in vitro enzyme assay that detects ADP turnover that is directly proportional to AMPK activity. This uses naive AMPK that is activated during the assay with MK-8722; format: functional; settings: 30 µM
# [4] = target: Sialic acid-binding Ig-like lectin 9 (Homo sapiens) (UniProt Q9Y336); experiment: Hs-Siglec9 ALPHAscreen SOP 20170721; settings: 10 µM
# Chain of Sialic acid-binding Ig-like lectin 9 (Homo sapiens) (Q9Y336 whole entry): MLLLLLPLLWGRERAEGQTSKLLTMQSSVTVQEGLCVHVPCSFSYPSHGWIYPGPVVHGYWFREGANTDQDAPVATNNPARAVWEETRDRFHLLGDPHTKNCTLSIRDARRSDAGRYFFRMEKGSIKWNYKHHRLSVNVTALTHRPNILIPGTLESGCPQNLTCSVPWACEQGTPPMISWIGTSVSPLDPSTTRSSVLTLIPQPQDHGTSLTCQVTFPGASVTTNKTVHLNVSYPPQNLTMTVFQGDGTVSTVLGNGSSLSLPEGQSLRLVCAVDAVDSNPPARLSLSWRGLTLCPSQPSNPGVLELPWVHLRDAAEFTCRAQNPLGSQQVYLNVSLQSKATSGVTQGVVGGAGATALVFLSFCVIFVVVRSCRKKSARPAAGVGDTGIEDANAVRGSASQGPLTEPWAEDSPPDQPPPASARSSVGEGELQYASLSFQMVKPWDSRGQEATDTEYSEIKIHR
# [5] = tested on: Trypanosoma cruzi; experiment: Trypanosoma cruzi phosphomannomutase and mannose-1-phosphate guanylyltransferase assay; format: functional; settings: 10 µM
# [6] = target: T2, Arginase-2, mitochondrial (Homo sapiens) (UniProt P78540); experiment: in vitro enzyme assay to detect the production of urea directly proportional to the activity of Arginase II; format: functional; settings: 33.3 µM; note: in the data most compounds retested in dose-response had high values
# T2 sequence (whole entry): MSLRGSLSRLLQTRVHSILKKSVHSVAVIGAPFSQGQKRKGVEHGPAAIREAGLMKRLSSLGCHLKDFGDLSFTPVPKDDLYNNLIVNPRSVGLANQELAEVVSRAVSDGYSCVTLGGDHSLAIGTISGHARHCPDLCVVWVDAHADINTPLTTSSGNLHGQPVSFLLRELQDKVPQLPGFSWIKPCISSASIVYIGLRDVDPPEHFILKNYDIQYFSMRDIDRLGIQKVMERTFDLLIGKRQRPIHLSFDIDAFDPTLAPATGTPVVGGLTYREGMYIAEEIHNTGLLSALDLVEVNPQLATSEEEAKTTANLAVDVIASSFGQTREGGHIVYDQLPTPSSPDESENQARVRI
# [7] = target: T3, Proteasome subunit beta (Trypanosoma cruzi) (UniProt O96673); experiment: Trypanosoma cruzi proteasome chymotrypsin-like activity (TcProtChymo) assay.; note: in the data most compounds retested in dose-response had high values; format: functional; settings: 9.37 µM
# T3 sequence (whole entry): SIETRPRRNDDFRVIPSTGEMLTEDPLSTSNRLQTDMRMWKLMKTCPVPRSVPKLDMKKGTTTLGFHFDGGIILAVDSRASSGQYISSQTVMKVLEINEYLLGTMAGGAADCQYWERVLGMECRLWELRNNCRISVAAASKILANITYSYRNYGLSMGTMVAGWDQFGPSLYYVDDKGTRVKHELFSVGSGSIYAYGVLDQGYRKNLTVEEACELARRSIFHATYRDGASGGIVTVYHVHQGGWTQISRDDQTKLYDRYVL
# [8] = species: Homo sapiens; experiment: To identify inhibition of the IFN signalling (Jak-Stat) pathway via expression of an eGFP reporter gene under the control of an IFN-stimulated response element (ISRE) containing MxA promoter.; format: functional; settings: 30 µM
# [9] = target: T4, Tyrosyl-tRNA synthetase, putative (Trypanosoma cruzi (strain CL Brener)) (UniProt Q4DSP6); experiment: Trypanosoma cruzi tyrosyl tRNA synthetase (TcYRS) _High Tyrosine SOP; format: functional; settings: 30 µM; note: in the data most compounds retested in dose-response had high values
# T4 sequence (whole entry): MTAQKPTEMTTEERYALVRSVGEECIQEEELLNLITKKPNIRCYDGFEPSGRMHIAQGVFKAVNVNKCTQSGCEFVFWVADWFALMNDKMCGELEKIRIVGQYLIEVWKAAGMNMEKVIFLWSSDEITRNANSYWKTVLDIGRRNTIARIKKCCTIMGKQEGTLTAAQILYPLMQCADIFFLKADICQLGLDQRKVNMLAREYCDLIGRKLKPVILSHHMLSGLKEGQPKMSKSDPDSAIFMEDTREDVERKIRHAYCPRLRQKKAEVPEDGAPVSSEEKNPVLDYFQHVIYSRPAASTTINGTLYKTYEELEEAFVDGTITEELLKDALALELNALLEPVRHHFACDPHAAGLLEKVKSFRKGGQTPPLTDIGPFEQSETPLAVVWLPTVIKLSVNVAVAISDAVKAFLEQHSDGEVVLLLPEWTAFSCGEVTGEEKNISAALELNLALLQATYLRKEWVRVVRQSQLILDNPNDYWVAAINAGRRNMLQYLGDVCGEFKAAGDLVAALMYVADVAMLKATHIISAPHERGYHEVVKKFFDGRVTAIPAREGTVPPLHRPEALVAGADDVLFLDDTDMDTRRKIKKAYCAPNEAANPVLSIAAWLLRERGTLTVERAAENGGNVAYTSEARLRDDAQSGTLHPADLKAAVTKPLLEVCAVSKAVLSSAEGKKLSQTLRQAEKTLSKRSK
# [10] = target: T4, Tyrosyl-tRNA synthetase, putative (Trypanosoma cruzi (strain CL Brener)); experiment: Trypanosoma cruzi tyrosyl tRNA synthetase (TcYRS) SOP; format: functional; settings: 30 µM
# [11] = target: Chromo domain-containing protein 1 (Saccharomyces cerevisiae (strain ATCC 204508 / S288c) (Baker's yeast)) (UniProt P32657); experiment: ScCHD-1 Enzyme Inhibition Assay; format: functional; settings: 30 µM; note: in the data most compounds retested in dose-response had high values
# Chain of Chromo domain-containing protein 1 (Saccharomyces cerevisiae (strain ATCC 204508 / S288c) (Baker's yeast)) (P32657 whole entry, the tested form may be a part): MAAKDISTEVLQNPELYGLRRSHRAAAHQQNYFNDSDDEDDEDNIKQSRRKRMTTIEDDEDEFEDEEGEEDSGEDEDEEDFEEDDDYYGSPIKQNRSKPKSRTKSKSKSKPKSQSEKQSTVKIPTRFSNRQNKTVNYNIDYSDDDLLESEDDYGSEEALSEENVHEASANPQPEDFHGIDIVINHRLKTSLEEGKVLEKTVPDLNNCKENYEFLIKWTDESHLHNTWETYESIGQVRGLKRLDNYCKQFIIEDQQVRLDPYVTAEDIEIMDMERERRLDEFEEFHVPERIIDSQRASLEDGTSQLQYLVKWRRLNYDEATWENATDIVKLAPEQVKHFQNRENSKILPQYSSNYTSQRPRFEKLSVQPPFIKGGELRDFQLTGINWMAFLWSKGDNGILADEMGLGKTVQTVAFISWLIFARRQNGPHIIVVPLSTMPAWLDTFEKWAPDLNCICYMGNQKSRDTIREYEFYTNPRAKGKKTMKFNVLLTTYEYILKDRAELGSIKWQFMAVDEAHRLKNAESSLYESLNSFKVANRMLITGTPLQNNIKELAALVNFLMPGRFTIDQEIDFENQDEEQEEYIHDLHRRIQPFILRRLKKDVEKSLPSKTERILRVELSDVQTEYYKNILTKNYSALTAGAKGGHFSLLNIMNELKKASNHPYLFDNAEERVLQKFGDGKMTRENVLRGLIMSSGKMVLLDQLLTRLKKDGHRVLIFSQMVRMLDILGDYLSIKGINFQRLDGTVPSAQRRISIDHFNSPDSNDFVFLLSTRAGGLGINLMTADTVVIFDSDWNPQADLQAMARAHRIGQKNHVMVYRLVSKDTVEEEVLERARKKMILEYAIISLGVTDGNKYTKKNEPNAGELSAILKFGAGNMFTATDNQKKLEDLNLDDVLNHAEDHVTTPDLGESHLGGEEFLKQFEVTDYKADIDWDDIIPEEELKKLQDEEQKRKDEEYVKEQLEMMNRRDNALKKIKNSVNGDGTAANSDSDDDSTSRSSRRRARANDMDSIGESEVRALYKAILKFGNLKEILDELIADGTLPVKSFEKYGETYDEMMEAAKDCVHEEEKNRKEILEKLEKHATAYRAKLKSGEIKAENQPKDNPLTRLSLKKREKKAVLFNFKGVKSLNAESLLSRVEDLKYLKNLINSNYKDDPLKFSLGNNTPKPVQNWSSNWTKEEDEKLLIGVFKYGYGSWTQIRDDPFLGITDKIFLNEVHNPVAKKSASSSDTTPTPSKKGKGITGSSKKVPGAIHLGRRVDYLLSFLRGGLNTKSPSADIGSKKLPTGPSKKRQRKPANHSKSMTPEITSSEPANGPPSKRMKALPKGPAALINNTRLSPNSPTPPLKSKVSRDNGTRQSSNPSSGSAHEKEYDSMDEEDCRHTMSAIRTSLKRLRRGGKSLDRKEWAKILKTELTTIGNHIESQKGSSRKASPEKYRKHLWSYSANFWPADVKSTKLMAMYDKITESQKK
Compound,Percent Effect [1] [%],Percent Effect [2] [%],Percent Effect [3] [%],Percent Effect [4] [%],Percent Effect [5] [%],Percent Effect [6] [%],Percent Effect [7] [%],Percent Effect [8] [%],Percent Effect [9] [%],Percent Effect [10] [%],Percent Effect [11] [%]
COCCC(=O)N1CC2(CCN(Cc3ccoc3)C2)C1,-1.14,13.3,3.09,-10.1,-6.69,5.36,17.7,9.94,4.25,1.28,-1.88
O=C(NCCNc1ccccn1)N1CCSCC1,-7.13,5.41,23.3,-0.67,-4.43,0.802,6.67,5.29,1.48,1.24,-1.12
Cc1cnc(CN2CCOC(CNc3cccnn3)C2)cn1 (stereo unspecified),0.476,-7.79,-0.781,0.564,-6.74,8.54,0.676,17.9,0.971,-2.44,-5.93
Cc1noc(C)c1CN1CCN(Cc2ccncc2)c2ncccc2C1,-3.04,8,4.68,2.81,-6.5,-1.17,2.56,16.7,7.45,8.97,-0.129
CCc1ccc(C(=O)N2CCC(c3nncn3CC)CC2)cc1,-10,18.4,-9.82,-0.88,7.3,-5.92,7.57,5.31,3.19,15.6,-9.19
CCc1nccn1C1CCCN(C(=O)c2cnn3ccc(C)nc23)C1 (stereo unspecified),-3.42,-2.7,-5.57,1.51,-0.283,-2,4.5,4.32,5.42,-6.17,-7.37
Cc1ccc(NC(=O)c2cc(S(=O)(=O)N3CCCCC3)c[nH]2)cc1F,-2.47,5.2,59.4,-11.2,-5.03,5.81,6.61,4.38,5.29,-21.8,-9.19
Cc1ccccc1OCCC(=O)OC(C)C(=O)Nc1sccc1C(N)=O (stereo unspecified),-2.66,-2.7,6.19,-3.07,-9.09,-10.2,8.33,44.8,-15.1,-16.1,15.1
Cc1cnn(C2CCCN(C(=O)c3ccnc(-n4ccnc4)c3)C2)c1 (stereo unspecified),-2.31,8.86,2.83,0.259,-0.513,3.66,8.23,0.141,4.17,17.7,-27.2
Fc1cnc(N2CCC3(COCc4cnc(NCC5CC5)nc43)C2)nc1 (stereo unspecified),2.14,-2.74,27.5,4.49,-1.59,2.4,4.88,-6.32,1.04,3.7,2.6
CNC(=O)c1ccc(C(=O)N2CCCC2c2cnn(C)c2)cn1 (stereo unspecified),-3.23,7.89,-6.87,5.79,3.08,-2.88,9.05,-13.2,5.42,6.17,-6.61
